In the antibiotic and cytotoxicity screens of Wong et al. (2023) one finds cytotoxicity call data, which are given here for 42 molecules.

The structures appear in SMILES notation. The campaign covered roughly 39,000 compounds. About 1,500 (3.8%) were called active. Shown is part of a subset that was picked to be rich in actives.

The assay has as its system HSkMC (human skeletal muscle cells). Briefly: cytotoxicity call (relative viability < 0.9). To be noted: 10 µM.
`Cc1noc(C)c1S(=O)(=O)Nc1ccc2c(c1)CC(=O)N([C@@H](C)CO)C[C@H](C)[C@H](CN(C)Cc1ccc(-c3ccccc3)cc1)O2`: the cytotoxicity call is “inactive”.
For the molecule `C[C@@H]1CN([C@@H](C)CO)C(=O)c2cccc(NC(=O)c3cnccn3)c2O[C@H]1CN(C)S(=O)(=O)c1ccc(Cl)cc1`, the cytotoxicity call was “inactive”.
In the case of `C[C@H]1CCCCO[C@@H](CN(C)S(=O)(=O)c2cccs2)[C@@H](C)CN([C@@H](C)CO)C(=O)c2cc(NC(=O)NC3CCCCC3)ccc2O1`, the cytotoxicity call was “inactive”.
As for `Cc1noc(C)c1NC(=O)N(C)C[C@@H]1OCCCC[C@@H](C)Oc2ccc(NS(=O)(=O)c3ccc(Cl)cc3)cc2C(=O)N([C@H](C)CO)C[C@@H]1C`, the entry is “inactive”; as for `CN1C(=O)c2cc(NC(=O)c3ccc(F)c(F)c3)ccc2OC[C@@H]2O[C@H](CC(=O)N3CCOCC3)CC[C@@H]21`, “inactive”.
Consider `C[C@@H]1CN([C@@H](C)CO)C(=O)c2cccc(NC(=O)Nc3ccc(F)cc3)c2O[C@H]1CN(C)Cc1ccc(-c2ccccc2)cc1`, for which the cytotoxicity call was “active”.
Turning to `CN(C)c1ccc2nc3ccc(N(C)C)cc3[s+]c2c1.O.[Cl-]`, the cytotoxicity call was “active”.
For the molecule `C[C@@H]1CN([C@H](C)CO)S(=O)(=O)c2ccc(-c3cccnc3)cc2O[C@H]1CN(C)C(=O)c1cccc(F)c1`, the cytotoxicity call is “inactive”.
In the case of `COc1ccc(S(=O)(=O)Nc2ccc3c(c2)C(=O)N([C@H](C)CO)C[C@@H](C)[C@@H](CN(C)Cc2ccncc2)O3)cc1` it was “inactive”; in that of `COc1ccc(NC(=O)N(C)C[C@@H]2Oc3ccc(NC(=O)CCCCCC(=O)Nc4ccccc4N)cc3C(=O)N([C@H](C)CO)C[C@@H]2C)cc1`, “inactive”.
As for `COc1ccccc1C#Cc1ccc2c(c1)O[C@@H](CN(C)C(C)=O)[C@@H](C)CN([C@H](C)CO)S2(=O)=O`, the entry is “inactive”.
In the case of `C=CC[C@@H](CC(=O)N(CCO)Cc1ccccc1)C(=O)N[C@H](COC(=O)[C@@H](CC=C)Cc1ccc(F)cc1)Cc1c[nH]c2ccccc12` it was “active”.
Regarding `C[C@@H]1CCCCO[C@@H](CN(C)C(=O)Nc2ccc3c(c2)OCO3)[C@@H](C)CN([C@@H](C)CO)C(=O)c2cc(NC(=O)NC3CCCCC3)ccc2O1`, the cytotoxicity call was “inactive”.
For `Cc1ccc(S(=O)(=O)Nc2ccc3c(c2)C(=O)N([C@@H](C)CO)C[C@H](C)[C@H](CN(C)Cc2ccc(C(F)(F)F)cc2)OCCCC[C@H](C)O3)cc1`, the cytotoxicity call was “inactive”.
Take `Cc1noc(C)c1NC(=O)N(C)C[C@H]1Oc2c(NC(=O)Nc3ccc(C(F)(F)F)cc3)cccc2C(=O)N([C@H](C)CO)C[C@H]1C`: the cytotoxicity call is “inactive”.
Consider `CN1C(=O)c2cc(NC(=O)Nc3ccccc3F)ccc2OC[C@H]2O[C@@H](CC(=O)Nc3cccc(Cl)c3)CC[C@@H]21`, for which the cytotoxicity call was “inactive”.
As for `COc1ccc(S(=O)(=O)N(C)C[C@@H]2Oc3ccc(NC(=O)c4ccncc4)cc3CC(=O)N([C@@H](C)CO)C[C@H]2C)cc1`, the entry is “inactive”; as for `CC(C)NC(=O)Nc1ccc2c(c1)C(=O)N([C@H](C)CO)C[C@@H](C)[C@@H](CN(C)Cc1ccc3c(c1)OCO3)O2`, “inactive”.
In the case of `COc1ccc(S(=O)(=O)Nc2ccc3c(c2)C(=O)N([C@@H](C)CO)C[C@H](C)[C@@H](CN(C)C(=O)Nc2c(C)noc2C)O3)cc1` it was “inactive”; in that of `Cn1c(=O)c2c(ncn2C[C@@H](O)CO)n(C)c1=O`, “inactive”.
With `C[C@@H]1CN([C@H](C)CO)C(=O)c2cc(NC(=O)Nc3ccccc3)ccc2O[C@@H](C)CCCCO[C@H]1CN(C)C(=O)C1CCCCC1`, the cytotoxicity call was “inactive”.
As for `C[C@H]1CN([C@@H](C)CO)C(=O)c2cccc(NC(=O)c3nc4ccccc4s3)c2O[C@H]1CN(C)S(=O)(=O)c1cn(C)cn1`, the entry is “active”; as for `C[C@@H]1CN([C@H](C)CO)C(=O)Cc2cc(NC(=O)CCCCCC(=O)Nc3ccccc3N)ccc2O[C@@H]1CN(C)CC1CCCCC1`, “active”; as for `COc1ccc(NC(=O)N(C)C[C@@H]2OCc3ccccc3-c3c(n(C)c4ccccc34)C(=O)N([C@H](C)CO)C[C@H]2C)cc1`, “inactive”.
As for `C[C@@H]1CCCCO[C@@H](CN(C)C(=O)C2CCCCC2)[C@H](C)CN([C@H](C)CO)C(=O)c2cc(NC(=O)Nc3ccc(C(F)(F)F)cc3)ccc2O1`, the entry is “inactive”.
In the case of `C[C@@H]1CN([C@@H](C)CO)C(=O)c2cc(NC(=O)Cn3cnnn3)ccc2O[C@@H]1CN(C)S(=O)(=O)c1ccccc1`, the cytotoxicity call is “inactive”.
In the case of `COc1ccc(CN(C)C[C@H]2OCCCC[C@@H](C)Oc3ccc(NS(=O)(=O)c4ccc(F)cc4)cc3C(=O)N([C@@H](C)CO)C[C@@H]2C)cc1` it was “inactive”; in that of `C[C@@H]1CN([C@@H](C)CO)S(=O)(=O)c2ccc(-c3cncnc3)cc2O[C@H]1CN(C)C(=O)C1CCCCC1`, “inactive”; in that of `C[C@H]1CN([C@@H](C)CO)C(=O)c2cc(NS(=O)(=O)c3cn(C)cn3)ccc2O[C@H]1CN(C)C(=O)Nc1ccccc1`, “inactive”.
Take `O=C(N[C@H](c1ccc(F)cc1)c1ccc2ccccc2n1)C1CCN(Cc2ccc3ccccc3n2)CC1`: the cytotoxicity call was “inactive”.
As for `C=CCC[C@H](Cc1ccc(F)cc1)C(=O)OC[C@@H](NC(=O)[C@@H](CC=C)CC(=O)N(CCO)Cc1ccccc1)c1ccccc1`, the entry is “active”.
As for `C[C@@H]1CN([C@@H](C)CO)C(=O)c2cc(NC(=O)NC3CCCCC3)ccc2O[C@@H](C)CCCCO[C@@H]1CN(C)Cc1ccc(C(F)(F)F)cc1`, the entry is “inactive”; as for `C[C@@H]1CCCCO[C@@H](CN(C)Cc2ccc(C(F)(F)F)cc2)[C@H](C)CN([C@@H](C)CO)C(=O)c2cc(NC(=O)Nc3ccccc3)ccc2O1`, “inactive”.
Regarding `O=C1CN(S(=O)(=O)Cc2ccccc2)C[C@@H]2[C@H](c3ccc(C#Cc4cccc(F)c4)cc3)[C@H](CO)N12`, the cytotoxicity call was “inactive”.
In the case of `C[C@@H]1CN([C@@H](C)CO)C(=O)c2cc(NC(=O)C3CCCCC3)ccc2O[C@@H]1CN(C)Cc1ccc(C(F)(F)F)cc1` it was “inactive”; in that of `COc1ccc(S(=O)(=O)N(C)C[C@@H]2Oc3ccc(NC(=O)Nc4ccc(Cl)c(Cl)c4)cc3CC(=O)N([C@@H](C)CO)C[C@@H]2C)cc1Cl`, “active”.
As for `CC(C)C#Cc1ccc2c(c1)O[C@H](CN(C)C(=O)Cc1ccccn1)[C@H](C)CN([C@H](C)CO)S2(=O)=O`, the cytotoxicity call is “inactive”.
In the case of `CCNC(=O)c1cc2c(c(-c3cccc(-c4cccc(F)c4)c3)n1)[C@@H](CCO)N([S@](=O)C(C)(C)C)C2` it was “inactive”; in that of `O=C(CCCCCCC(=O)Nc1ccc([C@H]2C[C@H](c3ccccc3)O[C@H](c3ccncc3)O2)cc1)NO`, “inactive”; in that of `CO[C@@H](CN(C)S(=O)(=O)c1cccc(Cl)c1)[C@@H](C)CN([C@H](C)CO)S(=O)(=O)c1ccc(Cl)cc1`, “inactive”.
In the case of `C[C@@H]1CN([C@H](C)CO)C(=O)c2cccc(NC(=O)C3CC3)c2O[C@@H]1CN(C)Cc1ccc(-c2ccccc2)cc1`, the cytotoxicity call was “inactive”.
As for `COc1ccc(S(=O)(=O)N(C)C[C@@H]2Oc3ccc(NC(=O)Cn4cnnn4)cc3C(=O)N([C@@H](C)CO)C[C@H]2C)cc1`, the cytotoxicity call is “inactive”.
